Most compounds without a hit are left out; they make up all but 2.8% or so of the library.
Pol kappa inh-1: DNA polymerase kappa (human) inhibition; Potency, µM (series often up to 107 µM), for inactives: at the highest dose activity, negative = inhibition, most hits filed as inhibitors; actives 0.53% (n = 400,000); purified Pol kappa, fluorescent DNA synthesis assay, 10 min; also: potency is read from the fitted curve at half-maximal effect; % is scaled to controls: 0 for no effect and ±100 for the full control effect
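Enzyme at 10 nM met test compounds for 15 min at room temperature. Substrate addition (50 nM final) began the reaction, which was monitored by fluorescence at 0 and 10 min.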
PI4K2A block: blocks human PI4K2A kinase activity; AID 1346378; actives 0.13% (n = 420,000); activity change, negative = inhibition, % at 76.9 µM; purified PI4K2A, ADP-Glo luminescence, 1 h; hits give low values; in the data active = activity change below about -50%; inconclusive = mostly about -30% to -49%;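 also: -100% = wells without enzyme as full effect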
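In this quantitative HTS, ADP production by PI4K2A was quantified luminescently after 1 h at ambient temperature; 100 microM adenosine served as plate-quality control.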
Pol beta inh: inhibitors of human DNA polymerase beta. P06746. Pol beta primer extension/strand displacement, fluorescence kinetic. Potency, µM (top dose mostly 114 µM), inactives show at the top dose activity change, negative = inhibition, hits mostly inhibitors. actives 1.3% (n = 340,000). AID 485314; also: potency is read from the fitted curve at half-maximal effect; % is scaled to controls: 0 for no effect and ±100 for the full control effect
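10 nM enzyme + cpd, 15 min RT; start with substrate 50 nM final; read 0 min and after 10 min RT. Corrected, normalized data; 4-parameter Hill curve fit.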
PI5P4Ka inh: blocks human PI5P4K alpha kinase activity; max response, %; AID 652105; actives 1.2% (n = 330,000); P48426; PI5P4Kalpha enzyme, ADP-Glo luminescence, 60 min; hits give low values; active = max response of -50% or lower; inconclusive = between -30% and -50%; inactive = -30% or higher; also: value at the top dose of about 77 µM; % is scaled to controls: 0 for no effect and ±100 for the full control effect
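Reactions run in 0.038 M HEPES pH 7.4, 0.28 mM EGTA, 0.1% CHAPS and 5% DMSO, with PI5P4Kalpha, substrate, compound and 5 microM ATP final, one hour at room temperature. Readout is ADP-Glo luminescence.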
Pol eta inh-1: DNA polymerase eta (human) inhibition; Potency, µM (highest dose often 114 µM), for inactives: at the highest dose activity change, negative = inhibition, actives largely listed as inhibitors; actives 1.2% (n = 390,000); recombinant Pol eta, fluorescent DNA replication assay; AID 588591; Q9Y253; also: potency is read from the fitted curve at half-maximal effect; % is scaled to controls: 0 for no effect and ±100 for the full control effect
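Fluorescent replication assay: 50 nM final substrate added after a 15 min room-temperature compound preincubation with 10 nM enzyme. Signal taken at 0 min and again at 10 min.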
Pol iota inh: DNA polymerase iota (human) inhibition; Q9UNA4; Pol iota fluorescent replication assay, 10 min; actives 1% (n = 390,000); Potency, µM (doses to about 115 µM), inactives show at the top dose activity, negative = inhibition, hits mostly inhibitors; also: potency is read from the fitted curve at half-maximal effect
Target sequence (Q9UNA4 whole entry, looked up): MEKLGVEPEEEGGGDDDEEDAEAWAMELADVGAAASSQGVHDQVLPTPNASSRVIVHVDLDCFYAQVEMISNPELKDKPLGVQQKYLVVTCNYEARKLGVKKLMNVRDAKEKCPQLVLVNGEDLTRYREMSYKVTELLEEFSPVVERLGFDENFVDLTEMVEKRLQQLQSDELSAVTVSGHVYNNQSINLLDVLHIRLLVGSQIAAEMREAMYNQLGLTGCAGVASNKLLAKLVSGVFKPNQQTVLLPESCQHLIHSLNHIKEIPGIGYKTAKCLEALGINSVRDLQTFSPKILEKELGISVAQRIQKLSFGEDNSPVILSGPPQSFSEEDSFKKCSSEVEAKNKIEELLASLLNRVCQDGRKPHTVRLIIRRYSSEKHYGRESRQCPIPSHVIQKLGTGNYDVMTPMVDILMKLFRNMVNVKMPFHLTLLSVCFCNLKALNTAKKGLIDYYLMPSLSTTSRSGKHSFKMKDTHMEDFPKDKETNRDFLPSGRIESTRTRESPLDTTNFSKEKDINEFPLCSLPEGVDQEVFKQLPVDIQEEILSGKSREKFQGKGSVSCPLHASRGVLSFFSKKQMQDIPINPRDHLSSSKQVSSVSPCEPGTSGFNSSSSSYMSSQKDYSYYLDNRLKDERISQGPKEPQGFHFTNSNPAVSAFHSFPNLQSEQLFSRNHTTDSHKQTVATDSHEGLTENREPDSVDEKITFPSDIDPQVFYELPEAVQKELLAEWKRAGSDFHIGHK
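Fluorescent replication assay read twice, at 0 min and 10 min after adding 50 nM (final) substrate. Enzyme (10 nM) and compounds were first incubated 15 min at room temperature; enzyme-free buffer wells were negative controls.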
Pol kappa inh-2: confirmation of human DNA polymerase kappa inhibitors; actives 76% (n = 920); Potency, µM, most hits filed as inhibitors; purified Pol-kappa, fluorescent strand-displacement substrate; AID 720501; shares compounds with Pol eta inh-1; also: potency is read from the fitted curve at half-maximal effect
Pol eta inh-2: confirmation of human DNA polymerase eta inhibitors | shares compounds with Pol eta inh-1 | Pol eta primer extension, TAMRA/BHQ fluorescence, 10 min | actives 64% (n = 2,600) | Potency, µM, actives largely listed as inhibitors | AID 720502; also: potency is read from the fitted curve at half-maximal effect
Active calls of the source: *; ? = inconclusive; · = no result shown; [ ] = another dose, or the depositor's remark. Unless noted, calls follow the shape of the dose curve; as a rule, active = well fitted inhibition curve with a large enough effect; inconclusive = small, poorly fitted or top-dose-only effect, or another doubt; inactive = no such curve, though single readings can be large or run the other way.

SMILES	Pol kappa inh-1	PI4K2A block	Pol beta inh	PI5P4Ka inh	Pol eta inh-1	Pol iota inh	Pol kappa inh-2	Pol eta inh-2
C=CCN(CC=C)S(=O)(=O)c1ncn[nH]1	?	2	?	0	8.9µM*	?	·	?
CC1=CCC(C(=O)O)C(C(=O)NC2CCCCC2)C1 (stereo not drawn)	-41%	6	28µM*	4	20µM*	?	84*	85*
O=C(O)c1ccc(COc2ccc3ccccc3c2)o1	4%	3	7%	-3	1%	?	·	·
O=C1C2C3C=CC(CC3)C2C(=O)N1/N=C/c1ccc(O)cc1 (stereo not drawn)	-2%	1	22%	·	4%	4%	·	·
CC1=C2C(CCS2(=O)=O)CC2(C1)C(=O)OC(C)(C)OC2=O (stereo not drawn)	?	-5	?	-13	79µM*	?	·	?
O=C(CSc1ccncc1)Nc1ccc(S(=O)(=O)Nc2nccs2)cc1	?	6	2%	-13	18µM*	28µM*	·	48*
Cc1ccc(-c2cc(-c3ccc4c(c3)OCO4)c(C#N)c(N)n2)o1	-5%	13	?	·	-10%	21%	·	·
C#CCNC(=O)C[C@H]1C[C@@]2(C(=O)OC)C(=C[C@H](COCc3ccccc3)O[C@@H]2C)N(Cc2cccc3ccccc23)C1=O	·	1	·	·	·	·	·	·
COc1cccc(NC(=S)NC(=O)/C=C/c2ccco2)c1	?	-10	40µM*	-54*	45µM*	28µM*	17*	48*
Cc1ccc(Cl)c2c1N[C@@H](c1ccc(C(=O)O)cc1)[C@H]1CC=C[C@@H]21	32µM*	-14	16µM*	·	?	32µM*	75*	?
CC(C)C[C@@H](CN1CCC[C@H]1CN1C(=O)C(=O)NC[C@@H]1Cc1ccc(O)cc1)N1C[C@H](Cc2ccccc2)N(CC2CCCCCC2)C(=O)C1=O	·	9	·	-25	·	·	·	·
O=c1[nH][nH]c2cc(=O)n(-c3ccc(Cl)cc3)nc12	79µM*	-14	?	-27	?	?	17*	?
COc1cc2c(cc1OC)-c1cc(Nc3ccc(C(=O)O)cc3)nc(=O)n1CC2	-27%	0	?	-22	35µM*	?	·	?
Cc1nc(N)nc(Nc2ccc(C#N)cc2)c1Br	-5%	10	6%	-5	-9%	-13%	·	·
Cc1cc(Cl)n2c(nc3cc(F)c(F)cc32)c1C#N	-1%	?	50µM*	1	56µM*	6.3µM*	·	?
Cc1nn(-c2ccccc2)c2c1C(c1ccncc1)C(C#N)=C(N)O2 (stereo not drawn)	0%	-10	1%	-22	-9%	?	·	·
CC(=O)c1ccc(S(=O)(=O)Nc2ccc(C(=O)NCC(c3ccco3)N3CCCC3)cc2)cc1 (stereo not drawn)	·	-9	·	3	20µM*	·	?	?
N#Cc1c(/N=C/c2ccc(-c3ccccc3C(=O)O)o2)sc2c1CCCC2	-31%	-4	28µM*	-14	28µM*	?	·	67*
Cc1ccc(S(=O)c2ccc([N+](=O)[O-])c3nonc23)cc1 (stereo not drawn)	·	-17	·	-100*	14µM*	·	?	34*
COc1cc(/C=C/C(=O)O)cc(S(=O)(=O)N(C)CCO)c1OC	-2%	-3	5%	-8	-10%	19%	·	·
Cc1cccc(Nc2nc(C)cc(C)c2C#N)c1	-2%	0	-13%	4	-19%	11%	·	·
CCC1Nc2ncnc(N3CCOCC3)c2N(Cc2ccccc2)C1=O (stereo not drawn)	-2%	-3	·	-2	0%	1%	·	·
O=C(N/N=C/C=C\c1ccco1)c1cccnc1	79µM*	-13	19%	2	?	18µM*	·	?
CC(C)(C)OC(=O)NS(=O)(=O)Nc1ccccc1Br	-7%	·	·	·	·	-17%	·	·
O=C(N/N=C/C=C\c1ccco1)c1ccccn1	50µM*	-10	?	-55*	?	?	·	?
SMILES	Pol kappa inh-1	PI4K2A block	Pol beta inh	PI5P4Ka inh	Pol eta inh-1	Pol iota inh	Pol kappa inh-2	Pol eta inh-2
COC(=O)[C@H](C)[C@H](CC(C)C)NC(=O)[C@H](C)[C@H](CC(C)C)NC(=O)c1ccccn1	-8%	·	·	·	·	12%	·	·
O=C(N1CCOCC1)N1CCN(c2ccccc2)CC1	-12%	-3	27%	-2	-11%	-9%	·	·
CC(=O)Nc1ccc(NC(=O)CSc2nnc(NC(=O)c3ccc(Br)o3)s2)cc1	-29%	-13	50µM*	-28	14µM*	?	?	?
Cc1ccc(-c2ccc(/C=C3\C(=O)ON=C3c3ccccc3)o2)c([N+](=O)[O-])c1	-36%	-18	29%	·	28µM*	32µM*	?	85*
O=C(COC(=O)C1CCCC1)Nc1ncc(Cl)cc1Cl	?	-2	·	?	16µM*	?	·	?
O=C(O)CCCCCNC(=O)/C=C/c1ccco1	-17%	2	?	0	3%	-16%	·	·
C=CCOc1ccc(C(c2c(C(=O)O)[nH]c3ccccc23)c2c(C(=O)O)[nH]c3ccccc23)cc1	79µM*	-16	20µM*	?	32µM*	18µM*	?	?
COc1ccc(NC(=O)C(c2ccccc2F)n2c(=O)c(-c3ccco3)nc3ccccc32)cc1 (stereo not drawn)	·	-3	·	-15	·	·	·	·
Cc1cc(S(=O)(=O)Nc2nc(CN3CCOCC3)nc3sc4c(c23)CCC4)cc(C)c1C	?	-1	·	-30	18µM*	25µM*	?	?
CN(Cc1ccccc1)C(=O)OCc1cn(Cc2cc(F)ccc2F)nn1	·	1	·	·	·	·	·	·
CC(C)[C@H](N)C(=O)N[C@@H](CCC(N)=O)C(=O)NCC(=O)N[C@@H](CCC(=O)O)C(=O)N[C@@H](CCC(=O)O)C(=O)N[C@@H](CO)C(=O)N[C@@H](CC(N)=O)C(=O)N[C@@H](CC(=O)O)C(=O)N[C@@H](CCCCN)C(=O)O	16%[60.1 µM]	·	·	·	·	·	·	·
CCOC(=O)CC1=C(C(=O)OCC)C(c2cccs2)C(C#N)=C(N)O1 (stereo not drawn)	-1%	-1	24%	-6	-10%	-10%	·	·
COc1ccc(C=NNc2ccc([N+](=O)[O-])cc2S(=O)(=O)Nc2ccccc2C(=O)O)cc1OC	-37%	-1	·	?	35µM*	36%	·	?
c1coc(-c2nc3ccccc3nc2-c2ccco2)c1	?	-12	18µM*	·	50µM*	?	·	?
